Here are results for 37 compounds from publication PMC5540273 (PLoS ONE, 2017).

Each structure is given as a SMILES string.
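Also: KINOMEscan kinase panel screen.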

The test system of this experiment is CSNK1D. The following applies: concentration: 1 μM, replicates: in singlicate; n = 1.
`Cc1ccc(C)c(NC(=O)NC2CCN(c3ccnc(Nc4ccc(F)cc4)n3)C2)c1` (stereo not shown) [GSK1379720]: the “%Inh” value turned out to be 6%.
Regarding `Cl.Cl.NCC(NC(=O)c1cc(-c2ccccc2)c(-c2ccnc3[nH]ccc23)s1)c1ccccc1` (stereo not shown) [GSK1321561], the “%Inh” value was 98%.
`CN(C)Cc1ccc(-c2ccc3c(Nc4ccc(Oc5ccccn5)cc4)ccnc3c2)o1` [GW567148]: the “%Inh” value is listed as 0%.
In the case of `COc1cccc(C(=O)Nc2cccc(Oc3ccc4nc(NC(=O)C5CC5)cn4n3)c2)c1`, the “%Inh” value came out at 1%.
With `CNC(=O)c1ccccc1Nc1nc(Nc2ccc(N3CCOCC3)cc2)ncc1Cl.Cl` [GSK1576028], the “%Inh” value stood at 36%.
Regarding `C[C@@H]1CC[C@@H](C(=O)Nc2ccccc2)CN1c1cc(-c2ccc3c(N)n[nH]c3c2)nc(N)n1` [GSK2286062], the “%Inh” value is 20%.
For `Cn1cc(-c2ccc3c(c2)CCN3C(=O)Cc2cccc(Cl)c2)c2c(N)ncnc21` [GSK2606590] the value was 16%; for `FC(F)(F)c1ccc(/C=C/c2cncnc2Nc2ccc3[nH]c(Cc4ccccc4)nc3c2)cc1` [GW709199], 3%.
Take `COc1cccc(NC(=O)NC2CCN(c3ccnc(Nc4cc(OC)c(OC)c(OC)c4)n3)C2)c1` (stereo not shown) [GSK1379763]: the “%Inh” value was 0%.
For the compound `Fc1ccc(-c2ncn(C3CCNCC3)c2-c2ccnc(Oc3ccc(-c4ccccc4)cc3)n2)cc1` [SB-245391], the “%Inh” value turned out to be 96.2%.
Regarding `Oc1cc(Nc2ccnc3cc(I)ccc23)ccc1F` [GW552771], the “%Inh” value turned out to be 20%.
`COC(=O)Nc1nc2ccc(Oc3ccc(NC(=O)Nc4cc(C(F)(F)F)ccc4F)cc3)cc2n1C.Cl` [GW692089]: the “%Inh” value was 0%.
Turning to `CC(=O)N1CCN(c2ccc(Nc3nccc(-c4sc(C(C)C)nc4-c4cccc(NS(=O)(=O)c5cccc(Cl)c5)c4)n3)cn2)CC1` [GSK1660437], the “%Inh” value worked out at 0%.
Take `Cl.Cl.NCC(C(=O)Nc1cc(Br)c(-c2ccnc3[nH]ccc23)s1)c1ccccc1` (stereo not shown) [GSK1269851]: the “%Inh” value was determined as 35%.
On to `CC(C)(C)c1ccc2nccc(Nc3cccc(O)c3)c2c1` [GW856795], for which the “%Inh” value worked out at 0%.
On to `NCCCC(NC(=O)c1cc(Br)c(-c2ccnc3[nH]ccc23)s1)c1ccccc1.O=C(O)C(F)(F)F.O=C(O)C(F)(F)F` (stereo not shown) [GSK1287544], for which the “%Inh” value is reported as 82%.
For `Cl.c1ccc(-c2ccc3c(Nc4ccc5[nH]ncc5c4)ccnc3c2)nc1` [GW440137] the value was 27%; for `c1ccc(Oc2ccc(Nc3ccnc4cc(-c5ccc(CNCCN6CCOCC6)o5)ccc34)cc2)nc1` [GW567145], 0%; for `O=C(Nc1cccc(Oc2ccc3nc(NC(=O)C4CC4)cn3n2)c1)c1ccccc1C(F)(F)F`, 0%.
With `CC(C)c1nc(-c2cccc(NS(=O)(=O)c3c(F)cccc3F)c2F)c(-c2ccnc(Nc3ccc(N4CCOCC4)nc3)n2)s1` [GSK2008607], the “%Inh” value came out at 0%.
Turning to `Nc1ncc(-c2cccnc2)c2scc(-c3ccc4c(c3)CCN4C(=O)Cc3ccccc3)c12` [GSK683281], the “%Inh” value is recorded as 13%.
On to `Cn1cc(-c2ccc3c(c2)CCN3C(=O)Cc2cccc(F)c2)c2c(N)ncnc21` [GSK2603358], for which the “%Inh” value is on record as 20%.
For `Cl.NC(=O)c1cccc(Nc2nccc(Nc3ccc(Oc4c(Cl)cccc4Cl)c(Cl)c3)n2)c1` [GW659009], the “%Inh” value came to 0%.
Consider `COCCOCCOc1cc2ncc3c4ccc(C#N)cc4[nH]c3c2cc1OC`, for which the “%Inh” value was 0%.
As for `COc1cccc(-c2ccc3c(NC(=O)C4CC4)n[nH]c3n2)c1` [SB-710903], the “%Inh” value was determined as 18%.
Consider `Nc1ncc(-c2ccc3nccc(-c4ccncc4)c3c2)cc1S(=O)(=O)N1CCOCC1` [GSK1627798], for which the “%Inh” value came to 37%.
Turning to `Cc1ccc(C(=O)N2CC[C@@H](O)C2)cc1-n1c(C)cc(OCc2ccc(F)cc2F)c(Br)c1=O`, the “%Inh” value is 0%.
Turning to `O=C(O)C(F)(F)F.O=C(O)C(F)(F)F.O=c1[nH]ccc2nc(N[C@@H]3CCCNC3)nc(Nc3ccc(S(=O)(=O)N4CCOCC4)cc3)c12` [GSK2177277], the “%Inh” value amounted to 98.7%.
As for `COc1cc(Nc2nccc(-c3c(-c4cccc(NC(=O)c5c(F)cccc5F)c4)nn4ncccc34)n2)cc(OC)c1OC` [GSK327238], the figure is 23%.
Take `COc1cccc(C2=C(Nc3ccc(Cl)c(C(=O)O)c3)C(=O)NC2=O)c1` [SB-390769]: the “%Inh” value is recorded as 8%.
In the case of `Cc1ccc(C(=O)Nc2ccc(Nc3ccnc4cc(-c5nccs5)ccc34)cc2O)cc1.Cl` [GW494702], the “%Inh” value came to 97.1%.
`CCn1c(-c2nonc2N)nc2c(C#CC(C)(C)O)nc(OC[C@H](N)c3ccccc3)cc21` [GSK943949]: the “%Inh” value came out at 0%.
Turning to `COC(=O)Nc1nc2cc(Oc3ccc(NC(=O)Nc4cc(C(F)(F)F)ccc4F)cn3)ccc2[nH]1.Cl.Cl` [GW681170], the “%Inh” value amounted to 6%.
Consider `Cl.Cl.NCC(NCc1ccc(-c2ccnc3[nH]ccc23)s1)c1ccccc1` (stereo not shown) [GSK1321565], for which the “%Inh” value is listed as 26%.
As to `O=c1[nH]cc(-c2ccc(N3CCOCC3)cc2)c2sc(-c3cn[nH]c3)cc12` [GSK2276055], the “%Inh” value amounted to 84%.
Turning to `c1ccc(-c2cnc3nccnn23)cc1` [AH20685], the “%Inh” value came to 11%.
As for `COc1cc(Nc2nccc(-c3c(-c4cccc(NC(=O)c5c(F)cccc5F)c4)nn4ccccc34)n2)cc(OC)c1OC` [GSK323521], the “%Inh” value is reported as 29%.
